In ChEMBL document CHEMBL4296182, “CO-ADD screening of NIH NCI Diversity Set V” one finds Inhibition data, which are given here for 25 molecules.

For part of these data: Results with a measured potency or affinity are listed apart.

In assay [1] the test system is Staphylococcus aureus. Kind of assay: Antibacterial activity against Staphylococcus aureus MRSA ATCC 43300 (CO-ADD:GP_020); MIC in CAMBH media using NBS plates, by Resazurin F(560/590). It counts as functional. The settings on record: Concentration 20 uM, ASSAY_TEST Inhibition of Bacterial Growth, detection method Resazurin, Fluorescence (ex560/em590), MEDIA CAMHB, plate type 384well, CORNING #3640, time 18 hr. For orientation: Resazurin is reduced to fluorescent resorufin, in cell work by metabolically active cells.

Assay [2] concerns Acinetobacter baumannii. Kind of assay: Antibacterial activity against Acinetobacter baumannii ATCC 19606 (CO-ADD:GN_034); MIC in CAMBH media using NBS plates, by Resazurin F(560/590). Type of assay: functional. The settings on record: Concentration 20 uM, ASSAY_TEST Inhibition of Bacterial Growth, detection method Resazurin, Fluorescence (ex560/em590), MEDIA CAMHB, plate type 384well, CORNING #3640, time 18 hr.

The subject of assay [3] is Escherichia coli. Kind of assay: Antibacterial activity against Escherichia coli ATCC 25922 (CO-ADD:GN_001); MIC in CAMBH media using NBS plates, by Resazurin F(560/590). It counts as functional. The settings on record: Concentration 20 uM, ASSAY_TEST Inhibition of Bacterial Growth, detection method Resazurin, Fluorescence (ex560/em590), MEDIA CAMHB, plate type 384well, CORNING #3640, time 18 hr.

In assay [4] the test system is Klebsiella pneumoniae. The settings on record: Concentration 20 uM; ASSAY_TEST Inhibition of Bacterial Growth; detection method Absorption (OD600); MEDIA CAMHB; plate type 384well; NBS; CORNING #3640; time 18 hr.
Assay [5] deals with Candida albicans. The settings on record: 20 µM.
The subject of assay [6] is Cryptococcus neoformans. The settings on record: Concentration 20 uM; ASSAY_TEST Inhibition of Fungal Growth; detection method Resazurin; Absorption (OD600-OD570); plate type 384well; NBS; CORNING #3640.

Regarding `CCSc1ncc(CO)c(N)n1`, the Inhibition is 4.68% in assay [1]; -13.15% in assay [2]; 2.64% in assay [3]; 10.1% in assay [4]; 0.06% in assay [5]; 1.67% in assay [6].
For the molecule `CCOC(=O)c1cnc(SCC)nc1O`, the Inhibition in assay [1] was 11.19%; in assay [2], -12.25%; in assay [3], 0.66%; in assay [4] it was 10.25%; in assay [5], 0.68%; in assay [6], -8.17%.
In the case of `CCCNC(=O)c1ccccc1C(=O)NC1(C(=O)NCCC)CCCC1`, the Inhibition in assay [1] is 14.23%; in assay [2] it was 6.45%; in assay [3], 3.42%; in assay [4], 12.55%; in assay [5] it was -0.46%; in assay [6] it was -3.84%.
With `O=C(Nc1ccc(Oc2ccc(NC(=O)Nc3ccc([N+](=O)[O-])cc3)cc2)cc1)Nc1ccc([N+](=O)[O-])cc1`, the Inhibition in assay [1] is 16.59%; in assay [2], -20.31%; in assay [3], 13.56%; in assay [4], 15.1%; in assay [5], 1.13%; in assay [6], -4.65%.
For `c1ccc2c(c1)-c1cccc3cncc-2c13`, the Inhibition is 1.08% in assay [1]; -2.19% in assay [2]; 3.18% in assay [3]; 7.94% in assay [4]; 12.2% in assay [5]; -10.41% in assay [6].
Take `CCOc1ccc(S(=O)(=O)c2ccc(C)cc2)c2c1no[n+]2[O-]`: the Inhibition in assay [1] was 12.11%; in assay [2], 5.81%; in assay [3], 11.8%; in assay [4], 9.49%; in assay [5], 1.5%; in assay [6], -13.62%.
Take `Cc1csc(/N=N/c2ccc(N(C)C)cc2)[n+]1[O-]`: the Inhibition is 7.37% in assay [1]; -4.68% in assay [2]; 8.16% in assay [3]; 7.6% in assay [4]; 0.83% in assay [5]; -12.25% in assay [6].
Take `Nc1ccc(C(=O)Nc2ccc(Nc3ccncc3)cc2)cc1`: the Inhibition in assay [1] was -3.72%; in assay [2] it was 6.97%; in assay [3], -13.54%; in assay [4], 10.04%; in assay [5], 2.67%; in assay [6], -0.31%.
For `COc1ccc2c(n1)Sc1nc3ccccc3nc1N2`, the Inhibition was 9.7% in assay [1]; -15.29% in assay [2]; 7.15% in assay [3]; 4.25% in assay [4]; 3.02% in assay [5]; -8.75% in assay [6].
As to `O=C(Oc1ccccc1)c1cccc2cccc(C(=O)Oc3ccccc3)c12`, the Inhibition in assay [1] was 17.84%; in assay [2] it was 0.5%; in assay [3] it was -0.78%; in assay [4], 14.06%; in assay [5], 7.13%; in assay [6] it was -3.03%.
As for `CCOC(=O)CC1(C)NC(C(=O)O)C(C)(C)S1` (stereo not given), the Inhibition in assay [1] is -14.37%; in assay [2], 0.02%; in assay [3], -11.39%; in assay [4], 5.07%; in assay [5] it was 3.25%; in assay [6] it was 0.86%.
For the molecule `CS(=O)(=O)Nc1nc2ccccc2[nH]1`, the Inhibition is 10.98% in assay [1]; 4.83% in assay [2]; -1.14% in assay [3]; 15.79% in assay [4]; 3.39% in assay [5]; -3.84% in assay [6].
Consider `O=C(O)c1ccc(OCCOc2ccccc2)cc1`, for which the Inhibition in assay [1] is -1.13%; in assay [2], -7.25%; in assay [3] it was 7.53%; in assay [4], 15.54%; in assay [5], 7.45%; in assay [6] it was -11.92%.
Turning to `O=C(CN1CCOCC1)N1CCOCC1`, the Inhibition in assay [1] was 15.46%; in assay [2], -15.04%; in assay [3] it was 7.84%; in assay [4], 3.48%; in assay [5] it was -1.35%; in assay [6], -8.59%.
With `CCOCCc1c(O)nc(SC)nc1O`, the Inhibition in assay [1] is -2.52%; in assay [2], -10.74%; in assay [3], 0.79%; in assay [4], 7.34%; in assay [5], 2.01%; in assay [6] it was -12.26%.
Consider `O=C(c1ccccc1)c1ccc[nH]1`, for which the Inhibition is -0.8% in assay [1]; -3.74% in assay [2]; -15.34% in assay [3]; 11.78% in assay [4]; 2.09% in assay [5]; 18.91% in assay [6].
For the molecule `Nc1ccccc1Sc1cc(Cl)nnc1Cl`, the Inhibition in assay [1] is 10.59%; in assay [2], -10.6%; in assay [3] it was 6.4%; in assay [4] it was 13.76%; in assay [5], 6.84%; in assay [6], -6.72%.
Consider `CCCCC(=O)N1CCCC(C)C1` (stereo not given), for which the Inhibition in assay [1] is 12.48%; in assay [2], -11.97%; in assay [3], 4.56%; in assay [4], -3.93%; in assay [5] it was 4.76%; in assay [6] it was -4.37%.
For the molecule `O=C1CCCC1C(=O)Nc1ccc2ccccc2c1` (stereo not given), the Inhibition in assay [1] was 9.31%; in assay [2], 10.21%; in assay [3], -4.09%; in assay [4], 17.7%; in assay [5] it was 10.3%; in assay [6], -1.69%.
Regarding `COC1OC(CO)C(N=C(C)C)C1O` (stereo not given), the Inhibition is -11.36% in assay [1]; -14% in assay [2]; 0.14% in assay [3]; 2.78% in assay [4]; 0.83% in assay [5]; -10.33% in assay [6].
As for `Oc1ccc(/N=N/c2nccs2)c(O)c1`, the Inhibition in assay [1] was -2.42%; in assay [2] it was 12.54%; in assay [3], -3.78%; in assay [4], 17.07%; in assay [5], 29.2%; in assay [6] it was 2.7%.
Regarding `O=c1cc(-c2ccccc2)[nH]c2cc(-c3ccco3)nn12`, the Inhibition is 0.84% in assay [1]; -12.67% in assay [2]; 11.9% in assay [3]; 14.24% in assay [4]; -0.13% in assay [5]; -17.18% in assay [6].
Turning to `Cc1ccc(S(=O)(=O)NNC(=O)C23CCC(CC2)C3)cc1`, the Inhibition in assay [1] is -6.52%; in assay [2] it was 6.35%; in assay [3] it was 7.26%; in assay [4] it was 14.92%; in assay [5], 4.46%; in assay [6] it was -6.05%.
On to `Cn1c([N+](=O)[O-])cnc1N1CCN(c2nncs2)C1=O`, for which the Inhibition was 0.67% in assay [1]; -10.23% in assay [2]; 2.52% in assay [3]; 15.88% in assay [4]; 1.82% in assay [5]; -10.17% in assay [6].
Consider `Clc1ccc(-c2nc(-c3cc4cc(Cl)ccc4o3)cs2)cc1`, for which the Inhibition in assay [1] was -3.66%; in assay [2], 8.53%; in assay [3], 11.7%; in assay [4], 9.81%; in assay [5] it was 1.45%; in assay [6] it was -4.29%.

Usually Inhibition stands for the drop in the measured response relative to a control, in per cent.
